Assay results as given in PubChem BioAssay AID1030 (National Center for Advancing Translational Sciences (NCATS), 2008).
The campaign covered roughly 220,000 compounds. About 16,000 (7.3%) were called active. About 25% were inconclusive and are not listed. For the sample, actives were picked, then their nearest neighbours and some compounds at random. A number with no mark means an inactive call. Calls come from the whole dose curve; as a rule, active = well fitted inhibition curve with a large enough effect (not every such curve was filed as active); inconclusive = small, poorly fitted or top-dose-only effect, or another doubt; inactive = no such curve, though single readings can be large or run the other way.

target: Aldehyde dehydrogenase 1A1 (Homo sapiens) (UniProt P00352); test: qHTS Assay for Inhibitors of Aldehyde Dehydrogenase 1 (ALDH1A1); details: Purified ALDH1A1, NADH fluorescence, propionaldehyde substrate; series mostly up to 75.3 µM; activity, negative = inhibition: at the top concentration;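 for activity, negative = inhibition: plate controls were no enzyme wells and a reference inhibitor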
Sequence (P00352 whole entry, looked up): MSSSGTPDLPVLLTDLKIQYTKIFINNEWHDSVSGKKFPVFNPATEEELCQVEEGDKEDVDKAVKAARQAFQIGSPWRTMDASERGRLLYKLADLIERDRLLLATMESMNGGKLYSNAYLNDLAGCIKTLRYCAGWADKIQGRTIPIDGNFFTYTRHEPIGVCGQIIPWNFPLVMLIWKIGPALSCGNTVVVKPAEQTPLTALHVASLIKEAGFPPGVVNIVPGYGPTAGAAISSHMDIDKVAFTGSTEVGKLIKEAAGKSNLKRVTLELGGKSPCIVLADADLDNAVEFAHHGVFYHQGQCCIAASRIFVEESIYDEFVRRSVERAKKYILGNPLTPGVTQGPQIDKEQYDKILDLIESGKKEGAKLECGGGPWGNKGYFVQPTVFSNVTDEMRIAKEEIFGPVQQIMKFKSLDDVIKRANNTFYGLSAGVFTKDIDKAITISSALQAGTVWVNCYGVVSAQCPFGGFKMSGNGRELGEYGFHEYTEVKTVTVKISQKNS
Potency is the fitted concentration of half-maximal effect.

| SMILES | activity, negative = inhibition [%] | Potency |
| --- | --- | --- |
| Cc1cc(C)cc(NC(=O)CSc2ccccc2)c1 | -1.77 | – |
| COc1ccc(N2C(=O)/C(=C\c3ccco3)N=C2SCC(N)=O)cc1Cl | -13.6 | – |
| CN1C(=O)/C(=C\c2cc(Br)cs2)c2ccccc21 | -2.78 | – |
| Cc1ccc(CN2CCN(Cc3cccc(C)n3)CC2CCO)cc1 (stereo unspecified) | -7.49 | – |
| Cc1ccc(NC(=O)c2oc3ccccc3c2C)c([N+](=O)[O-])c1 | – | inactive |
| CC(C)N(C(=O)Cn1cc(SCC(=O)N2CCCC2)c2ccccc21)C(C)C | 4.74 | – |
| Cc1noc(C)c1-c1nc(CSc2ccc(Cl)cc2)no1 | 10.5 | – |
| O=C1/C(=C\c2ccsc2)NC(=S)N1c1ccccc1 | – | 28.2 µM (active) |
| COC(=O)CN1C(=O)N/C(=C/c2ccc(OC)c(C)c2OC)C1=O | – | 6.31 µM (active) |
| C/C(=N/NC(=O)C1COc2ccccc2O1)c1ccco1 (stereo unspecified) | 6.2 | – |
| O=C(COC(=O)c1ccc(F)cc1)Nc1nc2ccc([N+](=O)[O-])cc2s1 | 8.53 | – |
| CCN(c1ccccc1)S(=O)(=O)c1ccc2[nH]c(=O)[nH]c2c1 | -0.299 | – |
| Oc1ccc(N2CCN(C(=S)NCc3ccccc3)CC2)cc1 | – | 20 µM (active) |
| Cc1ccc(OCC(=O)N2CCN(C(=O)c3cccnc3)CC2)cc1 | -3.66 | – |
| CCc1ccc(NC(=O)C(=O)N/N=C(\C)CC(=O)NCCOC)cc1 | -6.85 | – |
| COc1ccc(N2C(=O)CC(N3CCC(C(N)=O)CC3)C2=O)cc1 (stereo unspecified) | – | 7.94 µM (active) |
| CC(C)(C)OC(=O)N1CCC(NC(=O)c2[nH]cnc2C(=O)N[C@@H](Cc2ccccc2)C(=O)OCc2ccccc2)CC1 | -3.65 | – |
| Cc1cc(C)cc(NC(=S)NCCCN2CCOCC2)c1 | 5.26 | – |
| O=C(CN1CCCCCC1)NCCN1C(=O)S/C(=C\c2ccccc2Cl)C1=O | -7.16 | – |
| CN(C)/C=C1/Nc2ccccc2C1=O | – | 25.1 µM (active) |
| CCOc1cccc(/C=N/N2C(=O)CSC2=S)c1O | – | 7.08 µM (active) |
| O=C(CSc1nnc(-c2ccco2)n1Cc1ccccc1)NC(=O)NCc1ccco1 | – | 15.8 µM (active) |

| SMILES | activity, negative = inhibition [%] | Potency |
| --- | --- | --- |
| O=C(NCc1ccco1)C1CCCN(S(=O)(=O)c2ccccc2)C1 (stereo unspecified) | -4.25 | – |
| CN(CCOc1ccccc1)Cc1nc2cc(Cl)ccc2c(=O)[nH]1 | -4.61 | – |
| Cc1ccnc(NC(=O)c2ccoc2C)c1 | 7.63 | – |
| CN1CCN(/N=C/c2ccc(C#N)cc2)CC1 | -6.72 | – |
| O=C(c1cccc(F)c1)N1CCN(c2ccc([N+](=O)[O-])c3cccnc23)CC1 | -6.77 | – |
| CCn1cc(C(=O)NCCCN2CCCCCC2)c(=O)c2cc(S(=O)(=O)N3CCc4ccccc4C3)ccc21 | – | 7.94 µM (active) |
| O=C(CNC(=O)COc1ccccc1)NCCc1ccccn1 | 5.5 | – |
| Cc1ccc(-c2noc(CSc3nnc(-c4ccccc4)n3C)n2)cc1 | -1.16 | – |
| Cc1ccc(Nc2nc(-c3sc(NC(=O)c4ccccc4)nc3C)cs2)cc1 | – | 20 µM (active) |
| CCOC(=O)c1cc2c(nc1NC(=S)Nc1ccccc1)CC(C)(CC)OC2 (stereo unspecified) | – | 12.6 µM (active) |
| COCCOC(=O)C1=C(C)Nc2nc(C)nn2C1c1ccccc1 (stereo unspecified) | 12.5 | – |
| Cc1cccc(NC(=S)Nc2ccc(Br)cc2)c1 | -3.49 | – |
| CCCCCc1ccc(-c2ccc(OCC)cc2)nc1 | 3.76 | – |
| CCOC(=O)/C(C#N)=C\c1c(C)cc(C)c(COC(C)=O)c1C | 1.88 | – |
| COc1ccc(C(c2nnnn2Cc2cccs2)N2CCN(c3ccccc3)CC2)cc1OC (stereo unspecified) | – | 2 µM (active) |
| Cc1nn(Cc2ccc(F)cc2)c(C)c1NC(=O)c1cccnc1Cl | 10.5 | – |
| CC1CCCC(C)N1/N=C/c1ccccc1OC(F)F (stereo unspecified) | -0.166 | – |
| Clc1ccc(N/N=C/c2cccs2)nn1 | -10.1 | – |
| COc1ccc(S(=O)(=O)N2CCCCCC2)cc1C(=O)OCC(=O)Nc1cc(C)on1 | 31.2 | – |
| CCOc1ccc(Nc2nc(Cc3nnc(SCC(=O)NC4CCCC4)n3C)cs2)cc1 | -1.4 | – |
| COc1ccc(OCC(=O)N2CCOCC2)cc1 | 5.41 | – |
| COc1ccc(-c2nc3c(c4c2C[C@H](c2ccccc2)OC4)CN(C(=O)c2ccco2)CC3)c(C)c1 | – | 1.78 µM (active) |

| SMILES | activity, negative = inhibition [%] | Potency |
| --- | --- | --- |
| Cc1ccccc1NC(=O)c1nn(-c2ccc(F)c(F)c2)ccc1=O | 0.92 | – |
| COc1ccc(NC(=O)c2sc(N)nc2-c2ccccc2)cc1 | 7.79 | – |
| S=C(NNC(=S)NC1CC2CCC1C2)NC1CC2C=CC1C2 (stereo unspecified) | – | 20 µM (active) |
| CC(=O)Nc1ccc(NC(=O)C(C)n2c3ccccc3c3nc(=O)cc(C)n32)cc1 (stereo unspecified) | 2.7 | – |
| C/C=C/C=C/C(=O)OCC(=O)Nc1ccc(Cl)cc1 | -2.76 | – |
| Cn1c(CO)cnc1SCc1ccccc1 | 16.3 | – |
| Cc1cc(CO)nn1-c1ccc([N+](=O)[O-])cc1 | 4 | – |
| Fc1cccc(CSc2nnc3ccc(-c4ccncc4)nn23)c1 | 4.55 | – |
| CCCCSc1nc2ccccc2[nH]1 | -4.29 | – |
| Cc1ccc(SC(C)C(=O)NCc2ccc(F)cc2)cc1 (stereo unspecified) | 10.6 | – |
| O=C(NC1CCCCC1)C1c2ccccc2C(=O)N1Cc1ccco1 (stereo unspecified) | -7.86 | – |
| CC(C)C(=O)Nc1ccc(C(=O)NNC(=O)c2cccs2)cc1 | 4.21 | – |
| Cc1ccc(S(=O)(=O)N/N=C\c2cc3c(cc2[N+](=O)[O-])OCO3)cc1 | – | 1.26 µM (active) |
| CCCC1NC(=S)NC(C)=C1C(C)=O (stereo unspecified) | -5.57 | – |
| O=C(C1=C[C@H](c2coc3ccccc3c2=O)C[C@H](OCc2ccc(CO)cc2)O1)N1CCN(Cc2ccccc2)CC1 | -12.4 | – |
| COc1cc(C)c(S(=O)(=O)N2CCOCC2)c(C)c1C | 1.4 | – |
| CN1CCN(S(=O)(=O)c2cccc(C(=O)N3CCc4ccccc43)c2)CC1 | -2.83 | – |
| Cc1onc(-c2c(Cl)cccc2Cl)c1C(=O)NNC(=O)c1c(-c2c(Cl)cccc2Cl)noc1C | 9.07 | – |
| CCc1ccccc1N1C(=O)C2C3CC(=O)C(c4ccccc43)C2C1=O (stereo unspecified) | 2.8 | – |
| COc1ccc(CN(C(=O)c2cccs2)c2nccs2)cc1OC | 2.43 | – |
| Cc1cccc(NS(=O)(=O)c2ccc(C)c(C(N)=O)c2)c1 | -7.93 | – |
| COC(=O)c1cc(NC(=O)c2ccco2)ccc1N1CCOCC1 | -6.16 | – |

| SMILES | activity, negative = inhibition [%] | Potency |
| --- | --- | --- |
| COc1ccc(NS(=O)(=O)c2ccc(NC(=S)NC(=O)CC(C)C)cc2)cc1 | – | 12.6 µM (active) |
| CCCN(CC(=O)Nc1ccc(OC)c(OC)c1)CC(=O)Nc1ccc(F)c(F)c1F | -1.85 | – |
| Cc1ccc(C(=O)NCC(=O)O)cc1S(=O)(=O)N1CCCCC1 | 2.98 | – |
| CCO[C@H]1OC(C(=O)N2CCCCCCC2)=C[C@@H](c2ccc(C(F)(F)F)cc2)[C@@H]1CCCO | 2.63 | – |
| Cc1cc2c(cc1C)NC(c1ccccn1)C1=C(CC(C)(C)CC1=O)N2 (stereo unspecified) | – | 14.1 µM (active) |
| Cc1cc(C(=O)OCC(=O)NCc2ccco2)c(C)n1-c1ccccc1 | -9.68 | – |
| O=C(CSc1cccc[n+]1[O-])NCCCc1ccccc1 | 3.85 | – |
| Cc1ccsc1/C=N/n1c(=S)[nH]nc(C)c1=O | -0.343 | – |
| O=C(CSc1ccc(-c2ccco2)nn1)NCc1ccc2c(c1)OCO2 | – | 3.55 µM (active) |
| Nc1ccc(Oc2ccc(Cl)cc2)cc1 | -10.1 | – |
| CCn1c(Cc2cccs2)nnc1SCC(=O)c1ccc(C)cc1 | – | 22.4 µM (active) |
| O=S(=O)(NC1CC1)c1ccc2c3c(cccc13)CC2 | -5.31 | – |
| COc1ccc(NC(=O)C(C)SCc2ccccc2)cc1 (stereo unspecified) | 1.4 | – |
| Cc1cc(C(=O)OCC(=O)c2c(N)n(C)c(=O)n(C)c2=O)c(C)o1 | -5.4 | – |
| CCN(CC)S(=O)(=O)c1ccc(N(C)Cc2cccc(OC)c2OC)nc1 | -13 | – |
| CC(CCc1ccccc1)NC(=O)c1ccc(Br)o1 (stereo unspecified) | -52.6 | – |
| O=C1CCN(C(=S)NCCc2ccccc2)CC1 | 0.459 | – |
| O=C(CCCNS(=O)(=O)c1cccc2nsnc12)NCCN1CCN(c2ccccc2F)CC1 | -3.87 | – |
| CCNC(=S)NNC(=O)c1ccc2ncccc2c1 | -2.18 | – |
| CCN(CC(=O)NC(=O)NCc1ccccc1)Cc1nc2ccccc2c(=O)[nH]1 | -9.25 | – |
| CN(C)CCCN(C(=O)COc1ccccc1)c1nc2c(Cl)cccc2s1 | 2.64 | – |
| O=c1c(-c2ccccc2)cnc2n1CCS2 | 4.15 | – |

| SMILES | activity, negative = inhibition [%] | Potency |
| --- | --- | --- |
| O=C(c1cccc(F)c1)N1CCC(O)(c2cccnc2)CC1 | -1.82 | – |
| Cc1cc(C)c(OCCN2CC(C)OC(C)C2)c(Br)c1 (stereo unspecified) | -12.9 | – |
| FC(F)(F)c1ccnc(Oc2ccc(C3=NCCS3)cc2)c1 | -6.21 | – |
| COc1ccccc1NC(=O)c1c(Br)cnn1C | 3.41 | – |
| Cc1cc(C(=O)OC(C)C(=O)Nc2cccc(S(=O)(=O)N3CCOCC3)c2)c(C)o1 (stereo unspecified) | -9.99 | – |
| Cc1ccc2c(Cl)c(C(=O)Nc3nn[nH]n3)sc2c1 | 0.398 | – |
| O=C(NCCCN1CCOCC1)c1ccccc1NS(=O)(=O)c1ccc(Br)cc1 | 6.72 | – |
| Cc1ccc(-c2csc(NC(=O)Cn3[nH]c(=O)c4ccccc4c3=O)n2)cc1 | 3.41 | – |
| CCC1(C)Cc2c(sc3nnn(CC(=O)Nc4ccc(Cl)cc4)c(=O)c23)CO1 (stereo unspecified) | 1.5 | – |
| O=C(Nc1ccccc1N1CCCCC1)c1cccc(F)c1 | -9.96 | – |
| COc1c(C(C)C)oc2cc3oc(=O)ccc3cc12 | -1.48 | – |
| CSc1nc(-c2ccco2)nn1C(=O)CCc1ccccc1 | 8.56 | – |
| COc1ccc(OC)c(C(=O)c2coc3ccc(O)c(CN4CCOCC4)c23)c1 | -9.73 | – |
| Cc1ccc(C(=O)OC2CCCN(C)C2)cc1 (stereo unspecified) | 7.18 | – |
| Cc1cc(/C=C2\SC(=Nc3ccc(N4CCOCC4)cc3)N(C)C2=O)c(C)n1-c1cccnc1 | -3.64 | – |
| CCCCCc1nnc(NC(=O)c2ccc(=O)n(C)n2)s1 | -0.796 | – |
| COc1cc(C(=S)N2CCOCC2)cc(OC)c1OC(=O)c1cc([N+](=O)[O-])c(C)c([N+](=O)[O-])c1 | -15.4 | – |
| COc1ccc(NC(=O)CSc2nc(C)cs2)cc1 | 3.7 | – |
